An excerpt weighted towards active compounds, which were near 19% of everything screened.
Pf growth 96h: Primary qHTS for delayed death inhibitors of the malarial parasite plastid, 96 hour incubation; P. falciparum luciferase reporter growth, 96 h; Potency, µM (top dose mostly 28.7 µM), for inactives: at the top dose activity change, negative = inhibition, usual class: inhibitors; actives 6.9% (n = 320,000); AID 504834, 2011; also: potency is read from the fitted curve at half-maximal effect; % is scaled to controls: 0 for no effect and ±100 for the full control effect
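Luminescence readout: decreased luciferase signal marks inhibited growth of reporter-expressing P. falciparum in infected red cells (2% hematocrit, 0.05% parasitemia final), exposed to compound two generations (96 h, 37 C, 5% CO2).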
Shiga toxin inh: A qHTS for Small Molecule Inhibitors of Shiga Toxin. Vero cells, Shiga toxin protein synthesis inhibition reporter. inhibition, % at 38.7 µM. actives 9.2% (n = 290,000). AID 2315, 2010; in the data active = inhibition mostly above about 28%, no sharp cut-off; inactive = mostly below about 43%; also: 0% is about no effect
SARS PLP yeast: qHTS of Yeast-based Assay for SARS-CoV PLP | actives 0.19% (n = 330,000) | Potency, µM (titrated, usually from 32.9 µM), inactives show at the top dose activity, positive = growth rescue, usual class: activators | AID 485353, 2010 | S. cerevisiae expressing SARS-CoV PLpro, growth rescue; calls by dose curve; also: potency is read from the fitted curve at half-maximal effect; 0% is about no effect; nearly all actives have a fitted effect of over 55% in size
AMA1 RON2 block: qHTS for Inhibitors of AMA1-RON; Towards Development of Antimalarial Drug Lead: Primary Screen | Plasmodium falciparum AMA1 (3D7) - RON2 peptide interaction | AlphaScreen AMA1-biotinylated RON2 peptide binding | Potency, µM (titrated, usually from 58.2 µM), inactives show at the highest dose activity change, negative = inhibition, most hits filed as inhibitors | actives 0.2% (n = 360,000);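 also: potency is read from the fitted curve at half-maximal effect; 0% = vehicle wells and -100% = peptide control; nearly all actives have a fitted effect of over 45% in size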
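AMA1 (3D7) with his tag at 25 nM final met compounds first, then biotinylated RON2 peptide at 25 nM; detection used donor plus acceptor beads, 10 µg/mL apiece, read by AlphaScreen after 30 min at room temperature.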
Pf growth 48h: Primary qHTS for delayed death inhibitors of the malarial parasite plastid, 48 hour incubation. Potency, µM (series often up to 28.7 µM), for inactives: at the highest dose activity change, negative = inhibition, most hits filed as inhibitors. actives 5.9% (n = 310,000). P. falciparum luciferase growth in erythrocytes, 48 h. AID 504832, 2011; also: potency is read from the fitted curve at half-maximal effect; % is scaled to controls: 0 for no effect and ±100 for the full control effect
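In quantitative HTS format, infected erythrocytes bearing luciferase-reporter parasites were treated for a single generation at 37 C. Luminescence after adding detection reagent served as the growth measure.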
Cycloheximide cs: Cycloheximide Counterscreen for Small Molecule Inhibitors of Shiga Toxin; max response, %; cell reporter, cycloheximide protein synthesis inhibition counterscreen; AID 2314, 2010; actives 12% (n = 300,000); in the data active = max response mostly above about 13%, no sharp cut-off; inactive = mostly below about 14%; also: read at 38.3 µM for the half of the compounds with a filed dose; 0% is about no effect
* = called active by the depositor; ? = inconclusive; · = no result given; [ ] = remark or other dose. Unless noted, calls follow the shape of the dose curve; as a rule, active = well fitted curve in the direction sought with a large enough effect; inconclusive = small, poorly fitted or top-dose-only effect, or another doubt; inactive = no such curve, though single readings can be large; an effect the other way counts as inactive or inconclusive.

SMILES | Pf growth 96h | Shiga toxin inh | SARS PLP yeast | AMA1 RON2 block | Pf growth 48h | Cycloheximide cs
COc1ccccc1N(C)S(=O)(=O)c1ccc(Cl)c(C(=O)NCc2cccnc2)c1 | 0% | · | 0% | 10% | ? | ·
CCOc1ccc2nc3c(cc2c1)CN(CCCO)C(=NCCOC)S3 | ? | 48 | 2% | -1% | 11% | 17
CC(C)(C)n1nnnc1C(c1ccccc1)N1CCN(c2ccccn2)CC1 (stereo not drawn) | · | · | · | -8% | · | ·
COc1cccc(C(=O)N2CCN(Cc3ccccc3C(F)(F)F)CC2)c1 | 1.5µM* | -4 | -11% | ? | -1% | 2
OC(COc1ccc2cc(Br)ccc2c1)CN1CCOCC1 (stereo not drawn) | -26% | 37* | -4% | -11% | 27% | 11
COc1ccccc1CNC(=O)Cn1nc(C(F)(F)F)cc1C | 15µM* | · | -3% | 17% | 12µM* | ·
COc1cccc(C2=NNC(=NCc3ccccc3)SC2)c1 | 0% | 47* | -2% | 74% | ? | 41*
COc1ccc(C(=O)NCCCn2ccnc2)cc1 | 0% | 5 | -4% | -10% | -20% | 17
CCN(CC(=O)NC(C)(C)C)C(=O)COc1c(Cl)cc(Cl)c2ccc(C)nc12 | ? | -5 | -1% | 82% | ? | 3
CCOc1ccc(C2C(C(=O)Nc3ccccc3)=C(C)N=c3s/c(=C/c4cccc(OCC(=O)O)c4)c(=O)n32)cc1 (stereo not drawn) | ? | 8 | 1% | -11% | 0.47µM* | 10
Cc1ccc(S(=O)(=O)NC(=O)C2(C)CCN2C(=O)Cc2ccc(C(C)(C)C)cc2)nc1 (stereo not drawn) | · | · | · | 82% | · | ·
Cc1csc2nc(CSc3nc4ccccc4o3)c(Br)n12 | · | 78* | -7% | 0% | 122% | 52*
CC(=O)N/C(=C/c1ccc([N+](=O)[O-])cc1)C(=O)O | ? | 11 | 0% | 11% | 15% | -3
Cc1ccc2c(COC(=O)C3CSC4(C)CCC(=O)N34)cc(=O)oc2c1C (stereo not drawn) | · | · | 9% | 9% | · | ·
Cc1cc(C(=O)COC(=O)c2ccc(O)cc2)c(C)n1Cc1ccco1 | 77% | 66* | 10% | -9% | 143% | 67*
COc1c(Cl)cc(Cl)cc1C(=O)Nc1ccc(NC(=O)c2cccs2)cc1 | 13µM* | -11 | -3% | -1% | 9.3µM* | 3
Cc1noc(C)c1-c1ccc2ncnc(NCc3cc(F)cc(F)c3)c2c1 | · | 4 | · | · | · | -2
COc1cc(Br)c(/C=C/c2ccc3cccc(O)c3n2)cc1OC | 2.1µM* | 2 | -1% | 106% | 2.6µM* | 11
Cc1cc(/C=C2\SC(=Nc3ccccc3)NC2=O)c(C)n1-c1ccc(S(N)(=O)=O)cc1 | ? | -16 | -16% | -1% | 4.1µM* | -1
CN(C(=O)c1ccccc1Cl)C1CCCCC1 | · | -2 | 6% | -3% | -6% | 13*
Cc1cccc(NC(=O)CN2CCOCC2)c1C | 6% | 11 | 1% | 0% | 68% | 2
COC(=O)c1cc(OC)c(OC)cc1NC(=O)c1ccc(OC)cc1 | 33% | -4 | -4% | 1% | 3% | -4
Cc1c(NC2=NC3(CCCCC3)Cc3ccccc32)c(=O)n(C)n1-c1ccccc1 | -14% | -1 | -2% | 18% | -15% | 1
O=C(Nc1ccncc1)Nc1cc(Cl)ccc1Cl | -1% | -2 | 3% | 3% | ? | 0

High-throughput results as filed in PubChem BioAssay.
